The sample as a whole holds a higher share of hits than the screen did.
RXFP1 antag = blocks the human relaxin receptor RXFP1; Q9HBX9; HEK293-RXFP1, relaxin-stimulated cAMP HTRF, 30 min; stronger effect = lower value; activity change, negative = inhibition, % at 57.5 µM; 350,000 compounds, 0.59% hits; AID 1259400;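 active = activity change of -60% or lower, but not beyond a set lower limit; inconclusive = change between -60% and -40%, or beyond the set limit; inactive = change above -40%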
NPSR antag = antagonists of human neuropeptide S receptor cAMP signaling | AID 1461 | CHO-NPSR cells, cAMP TR-FRET, antagonist mode | Potency, µM (top dose mostly 38.3 µM), most hits filed as inhibitors | 220,000 compounds, 1% hits; also: nearly all actives have a fitted effect of over 50% in size
PTHR1 agonist = activates the human parathyroid hormone receptor PTHR1; Q03431; HEK293 GP2 PTHR1 cells, GloSensor cAMP luminescence, 1 h; Potency, µM (titrated, usually from 115 µM), actives largely listed as activators; 410,000 compounds, 0.075% hits; also: nearly all actives have a fitted effect of over 55% in size
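HEK-293-derived GP2 cells expressing PTHR1 and a GloSensor cAMP reporter, 3,000/well, plated overnight, given luciferin plus IBMX (each 0.5 mM as added) for 1 h at 37 °C, then compound for 1 h at 37 °C. Luminescence was read after 15 min at room temperature.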
RXFP1 agonist = agonists of human relaxin receptor RXFP1. 370,000 compounds, 0.3% hits. Potency, µM (top dose mostly 57.5 µM), usual class: activators. Q9HBX9. HEK293T-RXFP1 cAMP TR-FRET, 30 min; response scale: percent of porcine relaxin response, buffer zero. AID 2676; also: nearly all actives have a fitted effect of over 60% in size
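HEK293 cells stably expressing RXFP1, treated 30 min at 37C with compounds plus PDE4 inhibitor Ro 20174; cAMP measured by HTRF TR-FRET. Normalized to buffer and 29 nM porcine relaxin; EC50 by Hill fit.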
TCR activator = activates T cell receptor signaling; primary human leukocytes, anti-CD3, IL-2 HTRF, 48 h; Potency, µM (top dose mostly 9.22 µM), usual class: activators; 330,000 tested, under 10 active; AID 504894
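HTRF read-out of IL-2 secretion: europium cryptate donor excited at 320nm, d2 acceptor emission at 665nm. Cells were primary human leukocytes incubated 48 hr with compounds and a-CD3 beads, supplying TCR signal only.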
TSHR antag = blocks TSH signaling through the human TSH receptor | P16473 | TSHR-expressing cells, TSH-stimulated cAMP HTRF, 2 h; stronger effect = lower value | activity change, negative = inhibition, % at 11.5 µM | 330,000 compounds, 0.2% hits;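 active = activity change below a set negative limit, meaning inhibition stronger than a set level, cut at about -70% in these data; inconclusive = activity change between two set negative limits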
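Cell-based HTRF cAMP assay; TSHR cells + compound, TSH EC80 (4nM final), 2 h, 37 deg C. Lysis with anti-cAMP cryptate and cAMP-d2, 30 min RT, read 665/620 nm.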
A number is an active result. Unless noted, calls follow the shape of the dose curve; as a rule, active = well fitted curve in the direction sought with a large enough effect; inconclusive = small, poorly fitted or top-dose-only effect, or another doubt; inactive = no such curve, though single readings can be large; an effect the other way counts as inactive or inconclusive.

Screening CCOC(=O)c1ccc(NC(=O)C(CC)Sc2nncn3c2cc2oc(C)cc23)cc1 (centres undefined) returned RXFP1 antag -79, PTHR1 agonist inactive and RXFP1 agonist inactive.
Screening CN1CCCC(CC2Oc3ccccc3Sc3ccccc32)C1 (centres undefined) returned RXFP1 antag -81, NPSR antag inactive, PTHR1 agonist inactive, RXFP1 agonist inactive, TCR activator inactive and TSHR antag inactive.
For Oc1ccc(/C=N/N(Cc2ccccc2)c2ccccc2)c(O)c1O the results were RXFP1 antag -92.4, NPSR antag inactive, PTHR1 agonist inactive, RXFP1 agonist inactive, TCR activator inactive and TSHR antag inactive.
`COc1cccc(C=C2SC(=S)NC2=O)c1` gave RXFP1 antag inactive, PTHR1 agonist inactive and TCR activator inactive.
Screening CCOC(=O)c1cc(S(=O)(=O)N2CCN(c3ccc(C)cc3C)CC2)[nH]n1 returned PTHR1 agonist inactive and RXFP1 agonist inactive.
For Cc1ccc(S(=O)(=O)c2nc(-c3cccs3)oc2SC(C)C)cc1 the results were RXFP1 antag inactive, PTHR1 agonist inactive and RXFP1 agonist inactive.
Screening COc1ccc(Cc2ccccc2C(=O)O)cc1 returned RXFP1 antag inactive, PTHR1 agonist inactive and TCR activator inactive.
COc1ccccc1C(=O)Nc1ccc2oc(-c3cccc4c(Br)cccc34)nc2c1 was read as RXFP1 antag inactive, PTHR1 agonist inactive and RXFP1 agonist 10µM.
CC1=CC(=O)C=C(C)C1=NOS(=O)(=O)c1ccccc1 was read as RXFP1 antag -84, NPSR antag 7.9µM, PTHR1 agonist inactive, RXFP1 agonist inactive, TCR activator inactive and TSHR antag inconclusive.
For CC(O)CNCCCOc1ccc(Cl)cc1C(C)(C)C (centres undefined) the results were RXFP1 antag -61.5, NPSR antag inactive, PTHR1 agonist inactive, RXFP1 agonist inactive, TCR activator inactive and TSHR antag inactive.
For O=C1NC(=S)S/C1=C/c1ccc(N2CCOCC2)o1 the results were RXFP1 antag inactive, NPSR antag 13µM, PTHR1 agonist inactive, RXFP1 agonist inactive, TCR activator inactive and TSHR antag inactive.
For CCc1nc2ccc(C(=O)NCCc3ccc(OC)cc3OC)cc2nc1CC the results were RXFP1 antag -71, PTHR1 agonist inactive and RXFP1 agonist inactive.
`O=C(NCc1cccnc1)/C(=C\c1ccc(-c2ccc(Br)cc2)o1)S(=O)(=O)c1ccccc1` gave RXFP1 antag inconclusive, NPSR antag inactive, PTHR1 agonist inactive, RXFP1 agonist inactive, TCR activator inactive and TSHR antag inactive.
Cn1nc(-c2ccc(OCC(=O)Nc3cccc(C(F)(F)F)c3)cc2)c2ccccc2c1=O was read as PTHR1 agonist inactive and RXFP1 agonist inactive.
Screening C[C@@H](CN1CC(=O)NC(=O)C1)N1CC(=O)NC(=O)C1 returned RXFP1 antag inactive.
For O=C(N/N=C/c1ccccc1C(=O)O)c1cc(-c2ccc3c4c(cccc24)CC3)n[nH]1 the results were RXFP1 antag -65, NPSR antag inactive, PTHR1 agonist inactive, RXFP1 agonist inactive, TCR activator inactive and TSHR antag inactive.
CCC(Oc1ccccc1)C(=O)Nc1ccccc1N1CCCC1 (centres undefined) was read as RXFP1 antag inactive, PTHR1 agonist inactive, RXFP1 agonist inactive, TCR activator inactive and TSHR antag inactive.
`CCN(C(=O)CSc1nnc(-c2ccccc2)o1)c1c(N)n(Cc2ccccc2)c(=O)[nH]c1=O` gave RXFP1 antag inactive, NPSR antag inactive, PTHR1 agonist inactive, RXFP1 agonist inactive, TCR activator inactive and TSHR antag -109.
O=C(Nc1ccc(Cl)cc1)/C(=C/c1cccc(O)c1)c1nc2ccccc2s1 was read as RXFP1 antag inactive, NPSR antag 10µM, PTHR1 agonist inactive, RXFP1 agonist inactive, TCR activator inactive and TSHR antag inactive.

From PubChem BioAssay
